Unmarked numbers belong to inactive results. For some assays here: Results with a measured potency or affinity are listed apart. The source made the active and inactive calls. Unless noted, no rule for the calls is given here.
What was measured:
[1] = antimalarial activity against Dd2 strain (AID 2302;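 active = growth inhibition above 50% at the single 2 µM test dose, taken to imply half-maximal potency below 2 µM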;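 also: 0% = DMSO untreated growth and 100% = chloroquine plus artemisinin killed control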); settings: P. falciparum Dd2 in RBCs, LDH growth readout, 72 h; at 2 µM; active compounds read high
[2] = HepG2 cytotoxicity, primary screen, cytotoxicity control for P. falciparum antimalarial project, cell-based, ATP luminescence (AID 2303;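 active = inhibition above 50%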;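 also: 0% = DMSO wells and 100% = digitonin-killed cells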); settings: HepG2 viability, 24-48 h, at 10 µM, active compounds read high
[3] = target: L-lactate dehydrogenase (Plasmodium falciparum (isolate CDC / Honduras)) (UniProt Q27743); assay: PfLDH activity inhibition – cell lysate, 3D7 strain, counter-screen for P. falciparum growth inhibition project (AID 2304);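 also: 0% = vehicle and 100% = reference inhibitor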; settings: P. falciparum 3D7 crude extract, LDH APAD/NBT absorbance; at 2 µM; active compounds read high
Chain of L-lactate dehydrogenase (Plasmodium falciparum (isolate CDC / Honduras)) (Q27743 whole entry, looked up): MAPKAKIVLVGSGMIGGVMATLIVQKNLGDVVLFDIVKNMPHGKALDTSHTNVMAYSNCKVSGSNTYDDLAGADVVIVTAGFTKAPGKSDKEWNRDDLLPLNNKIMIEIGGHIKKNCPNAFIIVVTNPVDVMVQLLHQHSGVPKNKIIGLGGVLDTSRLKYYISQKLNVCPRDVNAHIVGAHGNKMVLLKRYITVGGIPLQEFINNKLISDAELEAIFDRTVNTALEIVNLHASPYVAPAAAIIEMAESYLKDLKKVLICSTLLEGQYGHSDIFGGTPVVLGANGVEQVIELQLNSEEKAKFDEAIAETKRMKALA

[4] = inhibition of 3D7 malaria parasite growth – strain 3D7 (AID 2306);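 also: 0% = DMSO wells and 100% = chloroquine plus artemisinin control wells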; settings: P. falciparum 3D7 erythrocytic growth, LDH absorbance, 72 h; at 2 µM; active compounds read high
[5] = target: Calcium-dependent protein kinase 1 (Plasmodium falciparum (isolate 3D7)) (UniProt P62344); assay: PfCDPK1 kinase inhibitors, biochemical, TCAMS library (AID 1159585; cut-off not given, nearly all actives have IC50 up to about 0.98 µM;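 also: inhibitors leave more ATP so luminescence rises with inhibition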); settings: recombinant PfCDPK1, Kinase-Glo ATP depletion luminescence
Chain of Calcium-dependent protein kinase 1 (Plasmodium falciparum (isolate 3D7)) (P62344 whole entry, looked up): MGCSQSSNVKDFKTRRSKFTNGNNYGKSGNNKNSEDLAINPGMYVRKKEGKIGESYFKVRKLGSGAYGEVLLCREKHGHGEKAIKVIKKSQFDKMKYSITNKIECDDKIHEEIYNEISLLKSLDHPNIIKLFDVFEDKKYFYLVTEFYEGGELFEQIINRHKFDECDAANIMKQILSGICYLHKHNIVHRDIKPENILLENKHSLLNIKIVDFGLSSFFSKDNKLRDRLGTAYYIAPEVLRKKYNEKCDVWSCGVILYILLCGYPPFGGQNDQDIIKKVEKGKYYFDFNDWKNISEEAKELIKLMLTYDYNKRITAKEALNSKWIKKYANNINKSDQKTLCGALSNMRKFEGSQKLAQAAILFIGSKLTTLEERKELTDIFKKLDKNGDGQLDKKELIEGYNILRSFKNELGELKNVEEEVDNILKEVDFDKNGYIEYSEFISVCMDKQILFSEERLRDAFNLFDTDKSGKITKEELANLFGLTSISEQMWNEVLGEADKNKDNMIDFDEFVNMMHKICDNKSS

[6] = target: Plasmodium falciparum protein kinase 6 (PK6, PF3D7_1337100) (UniProt Q8IDW1); assay: PfPK6 kinase inhibitors, biochemical, TCAMS library (AID 1159586); settings: recombinant PfPK6, Kinase-Glo ATP depletion luminescence
Chain of Plasmodium falciparum protein kinase 6 (PK6, PF3D7_1337100) (Q8IDW1 1-305): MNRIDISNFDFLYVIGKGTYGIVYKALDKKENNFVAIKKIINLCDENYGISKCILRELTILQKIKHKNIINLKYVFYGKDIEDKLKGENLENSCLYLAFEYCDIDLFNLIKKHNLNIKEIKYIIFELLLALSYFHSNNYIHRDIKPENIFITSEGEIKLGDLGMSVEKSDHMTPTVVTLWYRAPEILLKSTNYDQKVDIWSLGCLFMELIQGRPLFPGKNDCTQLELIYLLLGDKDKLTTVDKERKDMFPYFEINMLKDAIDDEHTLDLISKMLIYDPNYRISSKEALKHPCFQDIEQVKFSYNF

[7] = target: Protein kinase 7 (PK7), Plasmodium falciparum 3D7 (PF3D7_0213400) (UniProt Q7YTF7); assay: inhibition of Plasmodium PK7 catalytic activity – biochemical, TCAMS antimalarial set, Kinase-Glo luminescence (AID 1159587); settings: recombinant PfPK7, Kinase-Glo ATP depletion luminescence
Chain of Protein kinase 7 (PK7), Plasmodium falciparum 3D7 (PF3D7_0213400) (Q7YTF7 1-343): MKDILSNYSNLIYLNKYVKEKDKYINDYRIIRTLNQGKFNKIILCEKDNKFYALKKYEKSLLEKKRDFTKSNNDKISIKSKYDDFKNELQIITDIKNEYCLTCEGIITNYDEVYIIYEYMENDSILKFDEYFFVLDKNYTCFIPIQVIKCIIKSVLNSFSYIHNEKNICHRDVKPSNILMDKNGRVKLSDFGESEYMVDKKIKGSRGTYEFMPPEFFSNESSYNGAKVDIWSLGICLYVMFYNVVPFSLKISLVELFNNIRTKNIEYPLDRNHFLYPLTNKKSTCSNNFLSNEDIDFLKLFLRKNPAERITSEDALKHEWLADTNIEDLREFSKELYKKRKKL

[8] = target: Calcium-dependent protein kinase 4 (Plasmodium falciparum (isolate 3D7)) (UniProt Q8IBS5); assay: PfCDPK4 kinase inhibitors, biochemical, TCAMS library (AID 1159588; cut-off not given, nearly all actives have IC50 up to about 0.91 µM); settings: recombinant PfCDPK4, Kinase-Glo ATP depletion luminescence
Chain of Calcium-dependent protein kinase 4 (Plasmodium falciparum (isolate 3D7)) (Q8IBS5 whole entry, looked up): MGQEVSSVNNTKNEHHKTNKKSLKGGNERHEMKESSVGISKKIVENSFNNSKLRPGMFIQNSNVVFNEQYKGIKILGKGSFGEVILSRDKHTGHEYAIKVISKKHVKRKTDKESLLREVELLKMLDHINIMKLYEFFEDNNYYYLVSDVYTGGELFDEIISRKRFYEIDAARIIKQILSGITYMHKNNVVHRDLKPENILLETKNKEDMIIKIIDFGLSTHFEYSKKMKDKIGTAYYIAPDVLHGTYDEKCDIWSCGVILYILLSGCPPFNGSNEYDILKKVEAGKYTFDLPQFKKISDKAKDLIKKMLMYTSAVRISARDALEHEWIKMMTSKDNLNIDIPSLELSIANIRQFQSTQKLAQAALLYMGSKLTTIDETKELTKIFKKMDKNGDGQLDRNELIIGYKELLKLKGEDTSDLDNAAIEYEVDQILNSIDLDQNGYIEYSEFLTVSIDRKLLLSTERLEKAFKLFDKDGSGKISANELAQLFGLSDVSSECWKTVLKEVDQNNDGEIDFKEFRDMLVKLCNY

Compound	growth inhibition [1]	inhibition [2]	inhibition [3] [%]	growth inhibition [4]	outcome [5]	outcome [6]	outcome [7]	outcome [8]
COC(=O)CCn1c(C2CCN(CC3CCC(NC(=O)/C=C/c4ccc(Cl)c(Cl)c4)CC3)CC2)nc2ccccc21 (stereo not given)	10%	14%	-2	94% (active)	inactive	inactive	inactive	inactive
CCCCCCCNC(=O)NCC1CCCN(CCCCCNC(=O)/C=C/c2ccc(Cl)c(Cl)c2)C1 (stereo not given)	7%	98% (active)	-1	86% (active)	inactive	inactive	inactive	inactive
CC(C)Nc1cc(C(=O)N[C@@H](Cc2ccccc2)[C@H](O)CNC2CCCCC2)cc(N2CCCCS2(=O)=O)c1	98% (active)	9%	4	98% (active)	inactive	inactive	inactive	inactive
N#Cc1cc(C(=O)Nc2ccccc2)c(N)nc1SCC(=O)Nc1ccc(Br)cc1	66% (active)	11%	1	101% (active)	inactive	inactive	inactive	inactive
COc1cc(C(=O)Nc2nc3ccccc3[nH]2)ccc1OCC(=O)Nc1cccc(C(F)(F)F)c1	33%	33%	-8	100% (active)	inactive	inactive	inactive	inactive
O=[N+]([O-])c1ccc(-n2nc(Cc3ccccc3)n(Cc3cccc(F)c3)c2=S)c(C(F)(F)F)c1	100% (active)	4%	-3	101% (active)	inactive	inactive	inactive	inactive
CC(C)Oc1ccccc1-c1csc(C(=O)NCC2CCN(Cc3ccc(C(C)(C)C)cc3)C2)c1 (stereo not given)	45%	59% (active)	2	90% (active)	inactive	inactive	inactive	inactive
Nc1c(Cl)cc(C(O)CNCCCCCCOCCc2ccc(CO)s2)cc1Cl (stereo not given)	71% (active)	1%	-2	86% (active)	inactive	inactive	inactive	inactive
CC(=O)Nc1ccc(NC(=O)c2cc(-c3ccc(C)cc3O)n[nH]2)cc1	78% (active)	-3%	-6	101% (active)	inactive	inactive	inactive	inactive
Cc1[nH]nc2cc(Nc3ccnc(Nc4ccc(CN5CCOCC5)cc4)n3)ccc12	5%	22%	-4	97% (active)	inactive	inactive	inactive	inactive
CCN(CC)CC(O)c1cc(-c2ccc(C)cc2)nc2c(C)cc(C)cc12 (stereo not given)	99% (active)	3%	1	100% (active)	inactive	inactive	inactive	inactive
CCCCCOc1ccc(NC2=CC(=O)C(=O)c3ccccc32)cc1	96% (active)	10%	-4	99% (active)	inactive	inactive	inactive	inactive
CC(C)c1ccc(N2CCN(CCCCNC(=O)c3ccc(NC(=O)c4cc(Cl)cc(Cl)c4)cc3)CC2)cc1	86% (active)	12%	8	101% (active)	inactive	inactive	inactive	inactive
Oc1ccc(CCNc2nc(NCCOc3cccc4ccccc34)nc(N3CCNCC3)n2)cc1	8%	21%	1	96% (active)	inactive	inactive	inactive	inactive
O=C(Nc1cccc(CN2CCCN(Cc3cccc(O)c3)CC2)c1)c1ccc2ccccc2c1	42%	21%	-4	97% (active)	inactive	inactive	inactive	inactive
N#Cc1cccc(CN(Cc2ccc(Cl)c(Cl)c2)S(=O)(=O)c2cccc([N+](=O)[O-])c2)c1	73% (active)	3%	-8	100% (active)	inactive	inactive	inactive	inactive
CC1(C)N=C(N)N=C(N)N1OCCCCON1C(N)=NC(N)=NC1(C)C	95% (active)	54% (active)	4	97% (active)	inactive	inactive	inactive	inactive
CC(Nc1ncc(-c2ccsc2)c(-c2nccs2)n1)c1ccc2c(c1)OCCO2 (stereo not given)	66% (active)	14%	2	81% (active)	inactive	inactive	inactive	inactive
NC(=O)NC(=O)C=Cc1ccco1	-3%	32%	-7	97% (active)	inactive	inactive	inactive	inactive
OCCN1CCN(Cc2ccc(-c3ccc(-c4nc5ccc(F)cc5[nH]4)cc3)cc2)CC1	99% (active)	33%	-5	101% (active)	inactive	inactive	inactive	inactive

Compound	growth inhibition [1]	inhibition [2]	inhibition [3] [%]	growth inhibition [4]	outcome [5]	outcome [6]	outcome [7]	outcome [8]
COC(=O)Nc1ccc(-c2ccc(C(=O)NC3CCN(C[C@H](O)c4ccnc5ccc(OC)cc45)CC3)cc2)c(C)c1	97% (active)	32%	-2	100% (active)	inactive	inactive	inactive	inactive
NCC1CCCN1Cc1ccc(-c2ccc(-c3nc4ccc(F)cc4[nH]3)cc2)cc1 (stereo not given)	100% (active)	31%	-3	102% (active)	inactive	inactive	inactive	inactive
COc1ccc(CN2CCN(C(=O)c3cccs3)CC2)c(O)c1	2%	7%	2	97% (active)	inactive	inactive	inactive	inactive
Cc1ccc(C2CCN(CCCCNC(=O)c3ccc(-c4ccc(C(F)(F)F)cc4)cc3)CC2)c(O)c1	49%	92% (active)	-2	100% (active)	inactive	inactive	inactive	inactive
Cc1cc(Nc2ccc(Cl)cc2)n2nc(C(F)(F)F)nc2n1	95% (active)	5%	-1	97% (active)	inactive	inactive	inactive	inactive
O=C(Nc1ccc(-c2nc3ccccc3[nH]2)cc1)C1CCN(Cc2ccc(F)cc2)CC1	91% (active)	13%	1	102% (active)	inactive	inactive	inactive	inactive
Cc1nc(N)nc(N)c1-c1cccc(Cl)c1	-1%	60% (active)	2	88% (active)	inactive	inactive	inactive	inactive
Cc1cc(C(F)(F)F)n2nc(C(=O)N(Cc3cncn3Cc3ccccc3F)CC3CC3)cc2n1	100% (active)	-5%	1	100% (active)	inactive	inactive	inactive	inactive
Nc1cccc(CNCc2cccc(-c3csc(-c4nc5ccccc5[nH]4)c3)c2)c1	63% (active)	13%	4	102% (active)	inactive	inactive	inactive	inactive
CO/C(=C\C=C\c1cc2cc(Cl)c(Cl)cc2[nH]1)C(=O)NCCCN1CCC(c2ccccc2)CC1	92% (active)	33%	-1	100% (active)	inactive	inactive	inactive	inactive
COc1ccc(Cn2c(Nc3cccc(C(F)(F)F)c3)nc3cc(C(=O)NCCCN(C)C)ccc32)cc1Cl	3%	15%	-7	90% (active)	inactive	inactive	inactive	inactive
Cc1cc(N[C@@H](Cc2ccccc2)C(=O)NCCc2ccccc2)nc(NCc2ccccc2C)n1	85% (active)	37%	-2	99% (active)	inactive	inactive	inactive	inactive
Cc1ccc(N2C(=O)C3C(C2=O)[C@]2(c4ccccc4)C(=O)[C@@]3(c3ccccc3)C(c3ccccc3)=C2c2ccccc2)cc1 (stereo not given in full)	96% (active)	17%	-2	92% (active)	inactive	inactive	inactive	inactive
Cc1cc(N)ncc1-c1ccc(NC(=O)Nc2cc(C(F)(F)F)ccc2F)cc1	23%	15%	3	100% (active)	inactive	inactive	inactive	inactive
CCNc1cc(C(=O)N[C@@H](Cc2ccccc2)[C@H](O)CNC2CCC(F)(F)CC2)c(F)c(N2CCCCS2(=O)=O)c1	97% (active)	-5%	-1	100% (active)	inactive	inactive	inactive	inactive
COc1ccc(NC(=O)Nc2ccc(-c3ccncc3)c(Cl)c2)cc1N1CCN(C)CC1	62% (active)	19%	3	98% (active)	inactive	inactive	inactive	inactive
CCNC(=O)Nc1ccc(-c2cccc(-c3nc4c(C)cccc4[nH]3)c2)cc1	34%	16%	-8	91% (active)	inactive	inactive	inactive	inactive
CN1CCC(N(Cc2ccc(-c3ccc(Cl)cc3)cc2)C(=O)Cn2c(CCc3cccc(F)c3F)cc(=O)c3ccccc32)CC1	88% (active)	93% (active)	-3	97% (active)	inactive	inactive	inactive	inactive
CNc1nc(NN=Cc2cc3c(cc2[N+](=O)[O-])OCO3)nc(Nc2cccc(C(F)(F)F)c2)n1	60% (active)	-1%	2	101% (active)	inactive	inactive	inactive	inactive
CCCOc1ccc(C=C(CC(=O)O)c2nc3ccccc3s2)cc1OCC	84% (active)	7%	-1	89% (active)	inactive	inactive	inactive	inactive
